Test results taken from PubChem BioAssay (NCATS).
Results filed as inconclusive are left out. Calls of active or inactive are those of the source. Calls come from the whole dose curve; as a rule, active = well fitted cell-killing curve with a large enough effect; inconclusive = small, poorly fitted or top-dose-only effect, or effect the other way; inactive = no such curve, though single readings can be large or run the other way.

Experiment: qHTS assay to identify small molecule inhibitors of chordoma cells - UCH-1 (AID 1259355); note: nearly all actives have a fitted effect of over 55% in size
Conditions: UCH-1 chordoma viability, CellTiter-Glo, 48 h, combination, with auranofin plus four topoisomerase inhibitors; series mostly up to 46.1 µM; activity, negative = inhibition: at the top concentration
Outline: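 800 cells/well, overnight attach; compounds pinned at 15 concs, then auranofin/camptothecin/doxorubicin/rubitecan/topotecan combo added; 48hr 37 C, 5% CO2; CellTiter-Glo, 30min RT, luminescence.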
% is set by controls: 0 for no effect and ±100 for the full control effect.

Compound | activity, negative = inhibition
Cn1c(=O)c2c(ncn2CCOC(=O)C(C)(C)Oc2ccc(Cl)cc2)n(C)c1=O | -10.8% (inactive)
OC[C@@H](O)C(O)[C@H](O)CO | -4.51% (inactive)
NCCN | -20.8% (inactive)
CC(C)(C)C(=O)OCC(=O)[C@H]1CC[C@H]2[C@@H]3CCC4=CC(=O)CC[C@]4(C)[C@H]3CC[C@]12C | -25.9% (inactive)
O=C(c1cc2ccccc2o1)N1CCN(Cc2ccccc2)CC1 | -11.7% (inactive)
CO[C@H]1C[C@H](O[C@H]2[C@H](C)[C@@H](O[C@@H]3O[C@H](C)C[C@H](N(C)C)[C@H]3O)[C@@H](C)C[C@]3(CO3)C(=O)[C@H](C)[C@@H](O)[C@@H](C)[C@@H](C)OC(=O)[C@@H]2C)O[C@@H](C)[C@@H]1O | -27.9% [at 20.6 µM] (inactive)
C[C@H](CCCC(C)(C)O)[C@H]1CC[C@H]2[C@@H]3CC=C4C[C@@H](O)CC[C@]4(C)[C@H]3CC[C@]12C | -12.4% (inactive)
C=C1CC[C@H](O)CC1=C/C=C1\CCC[C@]2(C)[C@@H]([C@H](C)CCCC(C)(C)O)CC[C@@H]12 | -21.1% (inactive)
CC(=O)c1ccc2c(c1)N(CCCN1CCN(CCO)CC1)c1ccccc1S2 | -18.7% (inactive)
Nc1nccs1 | -16.7% (inactive)
C/C=C/C=C/C(=O)O | -24% (inactive)
O=C(O)[C@H]1C(=CCO)O[C@H]2CC(=O)N12 | -5.91% (inactive)
NCC[C@H](O)C(=O)N[C@@H]1C[C@H](N)[C@@H](O[C@H]2O[C@H](CN)CC[C@H]2N)[C@H](O)[C@H]1O[C@H]1O[C@H](CO)[C@@H](O)[C@H](N)[C@H]1O | -10.6% (inactive)
O[C@@H]([C@H](O)[C@H](O)CBr)[C@H](O)CBr | -40.3% (inactive)
CC(C)[C@@H]1CC[C@@H](C)C[C@H]1O | 2.31% (inactive)
CC[C@H](CC[C@@H](C)[C@H]1CC[C@H]2[C@@H]3CC=C4C[C@@H](O)CC[C@]4(C)[C@H]3CC[C@]12C)C(C)C | -5.86% (inactive)
Cc1ncc(C[n+]2csc(CCOP(=O)(O)O)c2C)c(N)n1 | -2.83% (inactive)
S=C=Nc1ccc(N=C=S)cc1 | -5.44% (inactive)
CCOC(C)OCC | -11% (inactive)

Compound | activity, negative = inhibition
CCCC1C(=O)N2C(N(C)C)=Nc3ccc(C)cc3N2C1=O (stereo not drawn) | -12% [at 20.6 µM] (inactive)
NC(N)=NCC1COC2(CCCCC2)O1 (stereo not drawn) | 13.5% [at 20.6 µM] (inactive)
Cc1cc(=O)c(C(=O)N[C@@H](C(=O)N[C@@H]2C(=O)N3C(C(=O)O)=C(CSc4nnnn4C)CS[C@H]23)c2ccc(O)cc2)c[nH]1 | -23.1% (inactive)
C=C1c2c(Cl)ccc(O)c2C(O)=C2C(=O)[C@]3(O)C(O)=C(C(N)=O)C(=O)[C@@H](N(C)C)[C@@H]3[C@@H](O)[C@H]12 | -2.75% [at 20.6 µM] (inactive)
O=C(O)c1ccc(OCCn2ccnc2)cc1 | -9.13% (inactive)
O=C1CCC(c2ccccc2)(C2CCN(Cc3ccccc3)CC2)C(=O)N1 (stereo not drawn) | -14% (inactive)
CC(C)(C)NCC(O)c1ccc(O)c(CO)n1 (stereo not drawn) | 7.85% (inactive)
COc1ccc(C(=O)/C(Br)=C\C(=O)O)cc1 | -17% (inactive)
CCCC(=O)O | -11.3% (inactive)
Nc1ncnc2c1ncn2CCOCP(=O)(O)O | -10.3% (inactive)
Nc1nc(NC2CC2)c2ncn([C@@H]3C=C[C@@H](CO)C3)c2n1 | -9.51% (inactive)
CC/C=C\C/C=C\C/C=C\C/C=C\C/C=C\CCCC(=O)O | -8.55% (inactive)
N[C@@H](Cc1cc(I)c(Oc2ccc(O)c(I)c2)c(I)c1)C(=O)O | -19.8% (inactive)
CCOC(=O)[C@@H](N)CS | -7.57% (inactive)
[O]=[Bi][O]C(=O)[O][Bi]=[O] | -28.5% (inactive)
Cc1cc(C(=O)NCCc2ccc(S(=O)(=O)NC(=O)NN3CCCCCC3)cc2)no1 | -10.5% (inactive)
CCCCCCCCCc1ccc(OCCOCCO)cc1 | -28.9% (inactive)
Cc1ncc[nH]1 | -15.1% (inactive)
CN[C@@H]1[C@H](O[C@H]2[C@H](O[C@H]3[C@H](O)[C@@H](O)[C@H](N=C(N)N)[C@@H](O)[C@@H]3N=C(N)N)O[C@@H](C)[C@]2(O)C=O)O[C@@H](CO)[C@H](O)[C@H]1O | -9.08% (inactive)
